We go through ten molecules from PubChem BioAssay.

Test [1] is described as follows: resazurin metabolic signal in HepG2 cells – cell-based, resazurin fluorescence, 24 h, PK04 Diversity Set, profiling panel (AID 1172). Further: test concentration not given here. As to conditions: HepG2 viability, higher = more signal. A general note: Resazurin is reduced to fluorescent resorufin, in cell work by metabolically active cells.
Test [2] in a line: budding yeast growth changes without added modifier – OD600, strain BY4716, 24 h, basal condition, primary screen (AID 1173). Conditions: S. cerevisiae BY4716 growth, OD600, 24 h; higher = more signal, called active from +8 up or from −8 down.
A short description of test [3]: viability profiling in MM1S myeloma cells – cell-based, resazurin fluorescence, basal, 24 h, PK04 Diversity Set, profiling panel (AID 1174).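 Further: MM1S multiple myeloma cell line; test concentration not given here.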 As to conditions: higher = more signal, called active from +8 up or from −8 down.
Test [4] addresses Dihydroorotate dehydrogenase (quinone), mitochondrial (Plasmodium falciparum (isolate 3D7)) (UniProt Q08210). The test is described as follows: inhibition of P. falciparum DHODH – biochemical, C-terminal His tag, absorbance 600 nm, primary screen (AID 1175).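 Further: recombinant parasite enzyme with a five histidine tag at its C terminus; test concentration not given here.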 Conditions: PfDHODH enzyme, DCIP absorbance 600 nm; higher = more signal, called active from +8 up or from −8 down.
Test [5] is described as follows: inhibition of PAO1 biofilm formation – strain PAO1, LB-PBS medium, absorbance 600 nm, primary screen (AID 1176). Further: test concentration not given here. Conditions: P. aeruginosa PAO1 growth/biofilm, A600, 12 h; higher = more signal.
Test [6] in a line: growth modulation of vineyard yeast isolate – strain RM11-1a, OD600, basal, 24 h, primary screen (AID 1177).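 Further: cultures grown under basal conditions with no added stressor; test concentration not given here.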 Conditions: S. cerevisiae RM11-1a growth, OD600, 24 h; higher = more signal, called active from +8 up or from −8 down.
The nature of test [7]: growth of efflux-deficient E. coli DRC39 – strain DRC39, OD650, 24 h, E. coli filamentation inducers, primary screen (AID 1178).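 Further: growth measured as culture turbidity by optical density at 650 nm; test concentration not given here.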 As to conditions: E. coli DRC39 acrAB, higher = more signal, called active from +8 up or from −8 down.
Test [8] can be described thus: growth of efflux-deficient E. coli DRC39 – strain DRC39, OD650, 48 h, E. coli filamentation inducers, primary screen (AID 1179).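 Further: screen aims at cell division blockers that make cells filament.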 As to conditions: E. coli DRC39 delta-acrAB growth, higher = more signal, called active from +8 up or from −8 down.
Test [9] is described as follows: viability profiling in RPMI8226 myeloma cells – cell-based, resazurin fluorescence, basal, 24 h, PK04 Diversity Set, profiling panel (AID 1180).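 Further: RPMI8826 multiple myeloma cell line at 5000 cells per well; test concentration not given here.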 Conditions: higher = more signal.
Test [10] has as its target E3 ubiquitin-protein ligase XIAP (Homo sapiens) (UniProt P98170). The test is described as follows: small molecules binding XIAP protein – biophysical, small-molecule microarray, fluorescence 635 nm, primary screen (AID 1181).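 Further: score merges 667 nm emission and signal to noise over triplicate slides.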 Conditions: higher = more signal.

Calls of active or inactive are those of the source. Unless noted, how the calls were made is not given here.

Dihydroorotate dehydrogenase (quinone), mitochondrial (Plasmodium falciparum (isolate 3D7)), sequence (Q08210 whole entry, looked up): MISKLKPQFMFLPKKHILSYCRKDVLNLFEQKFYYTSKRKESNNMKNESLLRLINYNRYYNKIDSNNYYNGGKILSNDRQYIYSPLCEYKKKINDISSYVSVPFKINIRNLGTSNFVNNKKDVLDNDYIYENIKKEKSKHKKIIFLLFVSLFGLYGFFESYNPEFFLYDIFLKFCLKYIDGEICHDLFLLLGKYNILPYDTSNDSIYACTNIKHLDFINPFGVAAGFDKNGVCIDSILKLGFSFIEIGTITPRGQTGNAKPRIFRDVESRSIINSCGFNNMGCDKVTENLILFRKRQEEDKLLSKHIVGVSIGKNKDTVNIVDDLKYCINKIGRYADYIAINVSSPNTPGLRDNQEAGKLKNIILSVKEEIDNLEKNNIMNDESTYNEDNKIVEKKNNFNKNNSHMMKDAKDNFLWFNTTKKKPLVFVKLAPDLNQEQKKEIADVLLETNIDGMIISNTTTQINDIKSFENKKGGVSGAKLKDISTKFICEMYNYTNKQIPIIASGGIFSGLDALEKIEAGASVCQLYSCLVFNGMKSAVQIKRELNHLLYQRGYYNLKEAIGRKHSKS
E3 ubiquitin-protein ligase XIAP (Homo sapiens), sequence (P98170 whole entry, looked up): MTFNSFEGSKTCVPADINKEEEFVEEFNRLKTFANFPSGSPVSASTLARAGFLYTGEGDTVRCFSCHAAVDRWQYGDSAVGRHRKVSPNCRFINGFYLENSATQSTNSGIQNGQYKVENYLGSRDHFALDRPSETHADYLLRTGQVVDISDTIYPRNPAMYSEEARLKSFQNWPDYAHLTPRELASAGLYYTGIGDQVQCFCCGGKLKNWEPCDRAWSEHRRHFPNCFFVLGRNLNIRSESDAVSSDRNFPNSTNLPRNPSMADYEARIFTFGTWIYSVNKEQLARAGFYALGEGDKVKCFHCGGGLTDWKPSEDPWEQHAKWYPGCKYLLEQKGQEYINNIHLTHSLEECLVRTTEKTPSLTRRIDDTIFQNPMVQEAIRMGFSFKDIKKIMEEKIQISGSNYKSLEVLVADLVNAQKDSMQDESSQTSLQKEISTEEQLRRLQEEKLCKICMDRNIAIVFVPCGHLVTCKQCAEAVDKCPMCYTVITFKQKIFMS

For `NCCCCCNC(=O)[C@@H]1C[C@@H]2C(=O)N3CCC[C@H]3C(=O)N2[C@@H]1c1cccc(OCCO)c1`, the z-score in test [1] is 0.0359; in [2] it was -0.582 (inactive); in test [3] it was 0.199 (inactive); in test [5] it was -0.226 (inactive); in test [6], -0.914 (inactive); in [7] it was 0.0544 (inactive). Further, the figures for the z-score in [8] and in test [9] were -0.109 (inactive) and -0.0506, respectively. Further, the results for the composite z-score in test [4] and in test [10] were -0.801 (inactive) and 0.522, respectively.
With `O=C1C[C@@H](O)[C@@H](O)[C@@H]2[C@@H]3C(=O)N(C4CCCCC4)C(=O)[C@@H]3CC[C@H]12`, the z-score in test [1] was 0.513; in test [2] it was 0.44 (inactive); in [3], -0.122 (inactive); in test [5], -0.319 (inactive); in test [6] it was -0.247 (inactive); in test [7] it was -0.0543 (inactive). Also, the z-score was -0.292 (inactive) in test [8] and 0.288 in [9]. Moreover, the composite z-score in test [4] is 0.349 (inactive); in test [10], -0.0454.
Turning to `COCCCNC(=O)[C@@]1(C)c2ccccc2C(=O)N(Cc2ccc(OC(F)(F)F)cc2)[C@H]1c1ccc(CO)cc1`, the z-score in [1] is -0.576; in [2], -0.0763 (inactive); in test [3], -0.741 (inactive); in [5], 0.431 (inactive); in test [6], -0.419 (inactive); in [7] it was 0.434 (inactive). In addition, the figures for the z-score in [8] and in [9] were 1.17 (inactive) and -0.661, respectively. The results for the composite z-score in test [4] and in [10] were -0.617 (inactive) and -0.148, respectively.
For the molecule `CCOC(=O)CCN1C(=O)[C@H]2[C@H]3[C@H](O)[C@H](O)CC(=NOC[C@@H](O)COCc4ccco4)[C@H]3CC[C@H]2C1=O`, the z-score is -0.749 in test [1]; -11.7 (active) in [2]; -0.0452 (inactive) in [3]; 0.0122 (inactive) in test [5]; -0.788 (inactive) in [6]; 0.558 (inactive) in [7]. The z-score in test [8] was -0.899 (inactive); in [9], -0.424. Further, the composite z-score in test [4] was -2.45 (inactive); in [10], 0.123.
For the molecule `CCOC(=O)C1=CC[C@H]2C(=O)N(CC)C(=O)[C@@H]12`, the z-score in test [1] was 0.507; in [2], 1.31 (inactive); in [3] it was 0.293 (inactive); in [5], 0.0236 (inactive); in test [6], 1.38 (inactive); in test [7], -0.0583 (inactive). For the same molecule, the z-score in [8] is -0.196 (inactive); in [9], 0.667. The composite z-score is 0.467 (inactive) in test [4] and -0.311 in test [10].
Turning to `O=C1C2=CC[C@H]3C(=O)N(Cc4ccc5c(c4)OCO5)C(=O)[C@H]3[C@H]2[C@H](O)[C@@H]2O[C@H]12`, the z-score in test [1] is -0.522; in test [2] it was -0.105 (inactive); in test [3], -0.677 (inactive); in test [5], 0.0578 (inactive); in test [6], -0.491 (inactive); in test [7], 0.166 (inactive). Further, the z-score in test [8] is 0.0632 (inactive); in [9], -1.49. Also, the composite z-score was -0.907 (inactive) in [4] and -0.381 in [10].
Turning to `CCCNC(=O)OC[C@H]1O[C@H](CCON=C2[C@H]3CCn4c(=O)n(-c5ccccc5)c(=O)n4[C@H]3[C@H](O)[C@@H]3O[C@H]23)C=C[C@@H]1Oc1ccc(OC)cc1`, the z-score in test [1] was -0.633; in test [2] it was -0.521 (inactive); in [3] it was -1.52 (inactive); in test [5], 0.0767 (inactive); in test [6], 0.12 (inactive); in [7] it was 0.621 (inactive). The z-score in [8] was 1.13 (inactive); in [9], -2.05. For the same molecule, the results for the composite z-score in [4] and in test [10] were 0.017 (inactive) and -0.2, respectively.
For the molecule `COC(=O)[C@H](C)NC(=O)CCC1CC(OC(=O)NCc2cccc3ccccc23)CC2(CCCC(COC(=O)NCCc3ccc(Cl)cc3)O2)O1` (stereo not given in full), the z-score in test [1] was 0.788; in test [2] it was -0.0765 (inactive); in test [3], 0.319 (inactive); in [5] it was -0.61 (inactive); in test [6], -0.425 (inactive); in test [7], -0.0798 (inactive). Besides, the z-score in test [8] is 0.687 (inactive); in test [9] it was 0.413. The composite z-score in [4] was -0.473 (inactive); in test [10], -0.0718.
With `O=C1[C@H]2[C@H]3[C@H](O)[C@H](O)CC(=NO[C@@H]4O[C@H](CO)[C@@H](O)[C@H](O)[C@H]4O)[C@H]3CC[C@H]2C(=O)N1C1CCCCC1`, the z-score in test [1] is 0.241; in test [2], 0.205 (inactive); in [3] it was -0.655 (inactive); in [5], -0.613 (inactive); in [6] it was -0.629 (inactive); in test [7] it was 0.411 (inactive). Also, the values for the z-score in test [8] and in test [9] were 0.232 (inactive) and -0.815, respectively. In addition, the composite z-score in [4] is 0.26 (inactive); in [10] it was 0.155.
Regarding `CN1C(=O)C2C=CC(C(O)c3ccc(I)cc3)N(NC(=O)OC(C)(C)C)C2C1=O` (stereo not given), the z-score in [1] is -1.11; in [2], 0.9 (inactive); in [3], -0.694 (inactive); in test [5] it was 0.53 (inactive); in [6], 0.983 (inactive); in test [7] it was -0.446 (inactive). In addition, the z-score in test [8] was -0.18 (inactive); in test [9], -0.639. The results for the composite z-score in [4] and in test [10] were 0.0247 (inactive) and 0.308, respectively.
